Results filed as inconclusive are left out. Active and inactive are the calls of the source. Unless noted, the call rests on the fitted dose curve; in most records, active means well fitted curve in the direction sought with a large enough effect; inconclusive means small, poorly fitted or top-dose-only effect, or another doubt; inactive means no such curve, though single readings can be large; an effect the other way counts as inactive or inconclusive.

Test [1] in a line: qHTS for differential inhibitors of proliferation of Plasmodium falciparum line D10 (AID 1877).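 Further: parasites grown with compound for 72 h before DNA staining.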 Further: potency means the concentration at half of the fitted maximal effect. On the technique in general: Quantitative high-throughput screening tests each substance at several concentrations.
Test [2] is described as follows: qHTS for differential inhibitors of proliferation of Plasmodium falciparum line W2 (AID 1883).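 Further: parasites grown with compound for 72 h before lysis and staining.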 Further: potency means the concentration at half of the fitted maximal effect. The note with it: Potency: Plasmodium falciparum W2 proliferation inhibition.
Test [3] can be described thus: qHTS for differential inhibitors of proliferation of Plasmodium falciparum line HB3 (AID 1886).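 Further: parasites grown with compound for 72 h before SYBR Green readout.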 Further: potency means the concentration at half of the fitted maximal effect. The note with it: Potency: Plasmodium falciparum HB3 proliferation inhibition.
In test [4] the target is Ferritin light chain (Equus caballus) (UniProt P02791). Briefly: qHTS Validation Assay for Identification of Novel General Anesthetics (AID 2323). Further: series mostly up to about 77 µM. In a few lines:
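Normalized fluorescence response, scaled between free 1-AMA and 1-AMA/apoferritin complex, fitted to a four-parameter Hill equation for concentration-effect values. Binding mix: 10 uM horse-spleen apoferritin, 50% saturated 1-AMA in PBS; read 380/535 nm after 10 min.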

For test [5], the target named is ATP-dependent DNA helicase Q1 (Homo sapiens) (UniProt P46063). Briefly: qHTS Validation Assay for Inhibitors of RecQ-Like Dna Helicase 1 (RECQ1) (AID 2353). Further: potency means the concentration at half of the fitted maximal effect. In a few lines:
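50 nM RECQ1T1 preincubated 15 min with compound in Tris pH 8.0 buffer with MgCl2, DTT, Tween-20 and 2.5 ug/ml poly(dI-dC); started with 200 nM TAMRA/BHQ-2 forked duplex and 2 mM ATP. Unwinding read as fluorescence (525/598 nm), two reads 2 h apart.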

Test [6] concerns the target RecQ-like DNA helicase BLM (Homo sapiens) (UniProt P54132). In words: qHTS Validation Assay for Inhibitors of Bloom's syndrome helicase (BLM) (AID 2364). Further: potency means the concentration at half of the fitted maximal effect. Put shortly:
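BLM 50 nM in 25 mM Tris-HCl pH 8.0, 5 mM NaCl, 2 mM MgCl2, 1 mM DTT, 0.01% Tween-20, 2.5 ug/ml poly(dI-dC); 15 min cpd preinc, RT. Start: 200 nM forked DNA + 2 mM ATP (final). TAMRA read, 2 reads 2 h apart.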

The nature of test [7]: qHTS Assay for Modulators of Human Peripheral Myelin Protein 22 (PMP22) Expression/Activity (AID 1967; active means well fitted curve in the direction sought with a large enough effect in the signal ratio; the % refers to the signal ratio). Put shortly: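 Engineered MSC80 cells, Pmp22-promoter green and EF-alpha red luciferase reporters; 24h compound treatment at 37 °C. Concentration-response fits on green, red and ratio signals, each overlap-corrected, with %Activity normalized to untreated wells.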
Test [8] is described as follows: qHTS for differential inhibitors of proliferation of Plasmodium falciparum line Dd2 (AID 1882).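 Further: series mostly up to about 29 µM; compound exposure of 72 h on infected erythrocytes; nearly all actives have a fitted effect of over 65% in size.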 The note with it: Potency: Plasmodium falciparum Dd2 proliferation inhibition. Put shortly: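 SYBR Green I DNA fluorescence read-out, ex 485/em 535 nm. Signals were normalized to 0.29 uM artemisinin and DMSO wells, then corrected using vehicle-only plates flanking each stack. Parasite growth ran 72 h in erythrocytes before lysis.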

Sequence of RecQ-like DNA helicase BLM (Homo sapiens) (P54132 whole entry, looked up): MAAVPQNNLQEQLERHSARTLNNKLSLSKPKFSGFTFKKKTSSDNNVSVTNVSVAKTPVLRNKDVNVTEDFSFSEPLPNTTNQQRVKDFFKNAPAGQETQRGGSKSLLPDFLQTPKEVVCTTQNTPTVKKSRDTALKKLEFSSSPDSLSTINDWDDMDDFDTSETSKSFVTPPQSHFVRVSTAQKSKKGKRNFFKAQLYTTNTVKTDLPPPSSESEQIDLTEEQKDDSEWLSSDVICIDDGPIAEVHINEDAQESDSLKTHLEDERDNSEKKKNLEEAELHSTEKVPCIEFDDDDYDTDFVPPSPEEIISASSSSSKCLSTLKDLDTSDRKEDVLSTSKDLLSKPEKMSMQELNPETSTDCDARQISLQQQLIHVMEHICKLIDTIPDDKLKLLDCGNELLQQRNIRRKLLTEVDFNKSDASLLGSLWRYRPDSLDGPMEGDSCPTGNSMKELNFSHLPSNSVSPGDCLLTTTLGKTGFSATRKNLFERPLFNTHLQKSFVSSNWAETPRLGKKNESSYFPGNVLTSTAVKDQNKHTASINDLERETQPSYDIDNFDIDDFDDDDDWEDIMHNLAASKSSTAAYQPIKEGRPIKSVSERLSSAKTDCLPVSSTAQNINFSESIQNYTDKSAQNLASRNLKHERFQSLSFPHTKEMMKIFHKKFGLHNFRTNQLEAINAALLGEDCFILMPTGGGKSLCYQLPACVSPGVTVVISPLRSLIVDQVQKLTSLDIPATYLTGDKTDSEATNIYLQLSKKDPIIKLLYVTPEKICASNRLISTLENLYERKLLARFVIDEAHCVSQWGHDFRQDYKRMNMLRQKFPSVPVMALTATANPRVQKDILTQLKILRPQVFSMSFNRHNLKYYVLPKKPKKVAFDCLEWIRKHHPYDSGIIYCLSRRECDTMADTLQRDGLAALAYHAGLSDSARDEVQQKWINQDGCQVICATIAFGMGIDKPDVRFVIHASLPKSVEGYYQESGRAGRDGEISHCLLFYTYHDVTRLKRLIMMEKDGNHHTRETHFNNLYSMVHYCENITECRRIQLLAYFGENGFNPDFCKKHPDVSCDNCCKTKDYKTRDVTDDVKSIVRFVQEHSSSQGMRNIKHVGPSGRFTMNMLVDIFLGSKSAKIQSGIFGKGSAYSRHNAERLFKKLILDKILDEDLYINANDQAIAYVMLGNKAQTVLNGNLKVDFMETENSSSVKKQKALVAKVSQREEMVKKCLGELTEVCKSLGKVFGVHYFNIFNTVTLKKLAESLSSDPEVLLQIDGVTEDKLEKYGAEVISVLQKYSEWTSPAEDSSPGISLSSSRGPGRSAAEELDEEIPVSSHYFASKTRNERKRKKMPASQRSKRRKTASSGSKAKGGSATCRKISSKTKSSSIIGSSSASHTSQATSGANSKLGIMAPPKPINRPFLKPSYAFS
Sequence of Ferritin light chain (Equus caballus) (P02791 2-175 limits assumed): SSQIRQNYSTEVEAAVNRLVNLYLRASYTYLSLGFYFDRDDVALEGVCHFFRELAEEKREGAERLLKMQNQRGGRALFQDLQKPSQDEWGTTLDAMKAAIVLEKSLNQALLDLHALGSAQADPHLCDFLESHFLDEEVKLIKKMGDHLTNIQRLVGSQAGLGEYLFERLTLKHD
Sequence of ATP-dependent DNA helicase Q1 (Homo sapiens) (P46063 whole entry, looked up): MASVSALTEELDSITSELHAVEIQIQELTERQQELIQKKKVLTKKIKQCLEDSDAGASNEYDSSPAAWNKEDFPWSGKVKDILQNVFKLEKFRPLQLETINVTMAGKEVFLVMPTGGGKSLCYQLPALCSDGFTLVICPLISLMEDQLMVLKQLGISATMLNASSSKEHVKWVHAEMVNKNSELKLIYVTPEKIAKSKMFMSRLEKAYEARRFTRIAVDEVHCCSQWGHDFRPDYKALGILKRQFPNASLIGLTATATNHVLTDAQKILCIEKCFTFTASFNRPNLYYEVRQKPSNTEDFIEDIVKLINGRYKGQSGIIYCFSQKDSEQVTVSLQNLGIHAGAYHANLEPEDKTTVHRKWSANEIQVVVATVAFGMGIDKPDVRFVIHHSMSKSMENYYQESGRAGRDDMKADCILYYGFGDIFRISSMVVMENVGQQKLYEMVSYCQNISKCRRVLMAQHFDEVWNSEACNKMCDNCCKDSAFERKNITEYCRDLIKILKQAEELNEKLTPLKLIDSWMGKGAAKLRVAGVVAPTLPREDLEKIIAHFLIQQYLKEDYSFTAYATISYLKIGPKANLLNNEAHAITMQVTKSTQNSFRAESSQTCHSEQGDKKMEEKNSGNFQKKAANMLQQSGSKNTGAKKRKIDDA

For the compound `CN[C@H](CC(=O)O)C(=O)O`, the Potency result in test [1], in test [2], in test [3], in test [4], in test [5] and in test [6] was “inactive” throughout.
Take `OCC1NCC(O)C(O)C1O` (centres undefined): the Potency entry in test [1], in test [2], in test [3], in test [4], in test [5] and in test [6] was “inactive” in each case. For the same compound, the compound was classed as inactive in test [7].
On to `O=C(O)Cc1c[nH]c2ccc(O)cc12`, for which the Potency result in test [1], in test [8], in test [4], in test [5] and in test [6] was “inactive” in each case.
On to `CCCn1c(=O)c2[nH]c(-c3ccc(S(=O)(=O)O)cc3)nc2n(CCC)c1=O`, for which the Potency entry in test [1], in test [8], in test [5] and in test [6] was “inactive” throughout.
Take `CN1CCC2(CCN3CCc4c(oc5ccccc45)C3C2)N(C)C1=O` (centres undefined): the Potency entry in test [1], in test [8] and in test [5] was “inactive” each time.
Regarding `CSC(=N)N`, the Potency entry in test [1], in test [2], in test [3] and in test [5] was “inactive” in each case. Also, the compound was classed as inactive in test [7].
For `CN1CCN(c2nc3cc(C(F)(F)F)ccc3n3cccc23)CC1`, the Potency was 11.2 µM (active) in test [1], 5.62 µM (active) in test [2] and 11.2 µM (active) in test [3]. For the same compound, the Potency entry in test [4], in test [5] and in test [6] was “inactive” each time.
Take `CC(=O)NCCc1c[nH]c2ccc(O)cc12`: the Potency entry in test [1], in test [2], in test [3], in test [4] and in test [5] was “inactive” throughout. Besides, the compound was classed as inactive in test [7].
For the compound `CN(C)CCC(c1ccc(Br)cc1)c1ccccn1` (centres undefined), the Potency entry in test [1], in test [3], in test [4], in test [5] and in test [6] was “inactive” in each case. Besides, in test [2], the Potency was 0.891 µM (active). In addition, the outcome in test [7] was inactive.
`COc1cc(C(O)C(=O)O)ccc1O` (centres undefined): the Potency entry in test [1], in test [2], in test [3], in test [4] and in test [5] was “inactive” in each case. Moreover, in test [7], the compound was classed as inactive.
As for `Nc1ccc(-c2nc3ccc(-c4nc5ccc(N)cc5[nH]4)cc3[nH]2)cc1`, the Potency in test [1] is 0.708 µM (active); in test [2], 0.251 µM (active); in test [3] it was 0.794 µM (active); in test [5], 8.91 µM (active); in test [6], 22.4 µM (active). Moreover, in test [4], the Potency result is “inactive”.
Turning to `C=C(C)C1CC=C(C(=O)O)CC1` (centres undefined), the Potency entry in test [1], in test [2], in test [3], in test [4], in test [5] and in test [6] was “inactive” throughout. The result in test [7] was inactive.
`O=C(O)c1cc2cc(F)ccc2[nH]1`: the Potency result in test [1], in test [8], in test [4], in test [5] and in test [6] was “inactive” each time. For the same compound, the call in test [7] was inactive.
For the compound `CC1=C(C(=O)O)N2C(=O)[C@@H](NC(=O)C(N)C3=CCC=CC3)[C@H]2SC1` (some centres undefined), the Potency entry in test [1], in test [2], in test [3], in test [4] and in test [5] was “inactive” throughout.
As for `CCC1(O)CC2CN(CCc3c([nH]c4ccccc34)[C@@](C(=O)OC)(c3cc4c(cc3OC)N(C=O)C3[C@]45CCN4CC=C[C@@](CC)([C@@H](OC(C)=O)[C@]3(O)C(=O)OC)[C@H]45)C2)C1` (some centres undefined), the figures for the Potency in test [1], in test [2] and in test [3] were 0.224 µM (active), 0.0501 µM (active) and 1.78 µM (active), respectively. Moreover, the Potency entry in test [4] and in test [5] was “inactive” throughout.
For `Cc1cccc(C2CN(C)CCc3c2cc(O)c(O)c3Cl)c1` (centres undefined), the Potency in test [1] was 11.2 µM (active); in test [2], 7.08 µM (active); in test [3], 12.6 µM (active). Besides, the Potency result in test [4], in test [5] and in test [6] was “inactive” in each case.
Turning to `[N-]=[N+]=Nc1ccc(C(=O)CSC[C@H](NC(=O)CC[C@H](N)C(=O)O)C(=O)NCC(=O)O)cc1`, the Potency result in test [1], in test [8] and in test [3] was “inactive” throughout. The Potency in test [6] is 28.2 µM (active).
With `CC1CNCCN1S(=O)(=O)c1cccc2cnccc12` (centres undefined), the Potency result in test [1], in test [3], in test [4], in test [5] and in test [6] was “inactive” in each case. Also, the Potency in test [2] is 7.08 µM (active).
`CC1CCN(CC[C@H]2CCCN2S(=O)(=O)c2cccc(O)c2)CC1`: the Potency entry in test [1], in test [3], in test [4] and in test [5] was “inactive” throughout. The Potency in test [2] is 8.91 µM (active). Further, the compound was classed as inactive in test [7].
Take `O=C1Cc2c([nH]c3ccc(Br)cc23)-c2ccccc2N1`: the Potency in test [1] is 11.2 µM (active); in test [2], 10 µM (active); in test [3], 12.6 µM (active). Besides, the Potency result in test [4] and in test [5] was “inactive” each time.
`NCCCCN`: the Potency entry in test [1], in test [2], in test [3], in test [4], in test [5] and in test [6] was “inactive” each time.
Consider `CC(N)=NCCCC[C@@H](N)C(=O)O`, for which the Potency entry in test [1], in test [2], in test [3] and in test [5] was “inactive” throughout.
`CC(C)Cn1c(=O)n(C)c(=O)c2[nH]cnc21`: the Potency entry in test [1], in test [2], in test [3], in test [4], in test [5] and in test [6] was “inactive” in each case.
Turning to `NC(=Nc1ccccc1)NC(=O)c1nc(Cl)c(N)nc1N`, the Potency in test [1] was 8.91 µM (active); in test [2], 7.08 µM (active); in test [3], 7.94 µM (active). Also, the Potency result in test [4], in test [5] and in test [6] was “inactive” throughout.
`CC(N)(C(=O)O)c1ccc(C(=O)O)cc1` (centres undefined): the Potency entry in test [1], in test [2], in test [3], in test [4] and in test [5] was “inactive” in each case. Moreover, the result in test [7] was inactive.

The record behind these values is PubChem BioAssay (NCATS).
